Source: PubChem BioAssay (NCATS)
Several values for one entry are separate records, joined by “and”; a condition that tells them apart may be missing. Equal entries are not always repeated. Inconclusive results are not listed. Activity calls are given as the source filed them. Unless noted, calls come from the whole dose curve.

Columns and labels:
[1] = molecular target: Ubiquitin carboxyl-terminal hydrolase 1 (Homo sapiens) (UniProt O94782); test: Inhibitors of USP1/UAF1: Pilot qHTS (AID 504865; active = well fitted inhibition curve with a large enough effect;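 note: rhodamine fluorescence freed from ubiquitin-rhodamine substrate followed over time; top concentration of the series differs between compounds; % is set by controls: 0 for no effect and ±100 for the full control effect; nearly all actives have a fitted effect of over 35% in size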)
In short: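 1nM USP1/UAF1 + cpd, 15 min RT; start w/ Ub-Rho 150nM final; kinetic FL 480/540 nm, 6 reads q60 s. Buffer 50mM HEPES pH 7.8, 0.5mM EDTA, 1mM TCEP, 0.01% Tween-20, 0.1 mg/ml BSA.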

[2] = molecular target: Estrogen receptor (Homo sapiens) (UniProt P03372); test: qHTS assay for small molecule antagonists of estrogen receptor alpha signaling (AID 588513; active = well fitted curve in the direction sought with a large enough effect in the signal ratio, with a control signal flat, not every such curve was filed as active; the % refers to the signal ratio; note: % is set by controls: 0 for no effect and ±100 for the full control effect)
In short: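 Beta-lactamase reporter, antagonist mode, HEK 293 GripTite cells; 0.5nM E2 stimulus, 18 h, 37 C; CCF4 dye 2 h RT; fluorescence. IC50 and efficacy from Hill fits, normalized to E2 and DMSO.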

[3] = molecular target: Estrogen receptor (Homo sapiens) (UniProt P03372); test: qHTS assay for small molecule agonists of estrogen receptor alpha signaling (AID 588514);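 note: 0% = vehicle only and 100% = reference agonist; nearly all actives have a fitted effect of over 70% in size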
In short: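 Cells were plated at 5000/well, incubated 4 hrs at 37 C, dosed with compound titration series, incubated 18 hrs at 37 C, loaded with CCF4 dye for 2 hrs at RT, then fluorescence was read.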

[4] = molecular target: Bile acid receptor (Homo sapiens) (UniProt Q96RI1); test: qHTS assay for small molecule antagonists of farnesoid X receptor signaling (AID 588526); note: % is set by controls: 0 for no effect and ±100 for the full control effect
In short: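 Antagonist mode: titrated compounds tested against chenodeoxycholic acid stimulation (normalized to 50 uM CDCA and DMSO) in GeneBLAzer HEK293T cells for 16 h. Beta-lactamase read by CCF4 fluorescence; IC50 from Hill fits.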

[5] = molecular target: Glucocorticoid receptor (Homo sapiens) (UniProt P04150); test: qHTS assay for small molecule agonists of glucocorticoid receptor signaling (AID 588532; active = well fitted curve in the direction sought with a large enough effect in the signal ratio, with a control signal flat; the % refers to the signal ratio;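 note: 100% = dexamethasone at 0.1 µM and 0% = DMSO only wells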); details: HeLa MMTV-bla, beta-lactamase ratio, agonist, 18 h; stronger effect = higher value; percent of dexamethasone control, DMSO zero
In short: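 Cells were plated and rested 3-5 h at 37 C, compounds were added in titration and incubated 18 h, then CCF4 substrate was loaded for 2 h at RT before reading blue/green fluorescence. EC50 came from Hill-equation fitting.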

[6] = molecular target: Glucocorticoid receptor (Homo sapiens) (UniProt P04150); test: qHTS assay for small molecule antagonists of glucocorticoid receptor signaling (AID 588533; active = well fitted inhibition curve with a large enough effect in the signal ratio, with a control signal flat, not every such curve was filed as active; the % refers to the signal ratio; note: % is set by controls: 0 for no effect and ±100 for the full control effect)
In short: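 Antagonist-mode qHTS: compound titrations added to GRE-bla HeLa cells, then dexamethasone 2 nM final; 18 h, 37 C. CCF4 FRET fluorescence normalized to dexamethasone and DMSO; IC50 from Hill fit.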

[7] = qHTS assay for small molecule antagonists of peroxisome proliferator-activated receptor delta signaling (AID 588535; active = well fitted inhibition curve with a large enough effect in the signal ratio, with a control signal flat, not every such curve was filed as active; the % refers to the signal ratio;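 for max response: cells co-treated with a PPAR-delta agonist as stimulator during compound exposure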); details: HEK293T PPARd-UAS-bla, beta-lactamase FRET ratio, 18 h; 460 nm channel
In short: (§1)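 Antagonist-mode beta-lactamase reporter (GeneBLAzer PPAR-delta-UAS-bla) in HEK293T cells, 2% charcoal/dextran FBS, 4000 cells/well. Compound titrations, 18 h at 37 C; CCF4 ratio read, IC50 and efficacy from Hill fits.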

[8] = molecular target: Peroxisome proliferator-activated receptor delta (Homo sapiens) (UniProt Q03181); test: as above
In short: as §1

[9] = molecular target: Peroxisome proliferator-activated receptor gamma (Homo sapiens) (UniProt P37231); test: qHTS assay for small molecule agonists of peroxisome proliferator-activated receptor gamma signaling (AID 588536; active = well fitted curve in the direction sought with a large enough effect in the signal ratio, with a control signal flat, not every such curve was filed as active; the % refers to the signal ratio;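 note: 0% = DMSO basal wells and 100% = rosiglitazone at 2 µM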)
In short: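 PPAR-gamma-UAS-bla HEK293 cells in medium with 1% charcoal/dextran-treated FBS were exposed to compounds for 16 h at 37 C. Beta-lactamase activity was read with CCF4 substrate (405 nm excitation, 460/530 nm emission).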

[10] = molecular target: Peroxisome proliferator-activated receptor gamma (Homo sapiens) (UniProt P37231); test: qHTS assay for small molecule antagonists of peroxisome proliferator-activated receptor gamma signaling (AID 588537; active = well fitted inhibition curve with a large enough effect in the signal ratio, with a control signal flat, not every such curve was filed as active; the % refers to the signal ratio;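 note: reporter cells co-stimulated with 50 nM rosiglitazone agonist during compound treatment; % of control where 0% means no effect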)
In short: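 PPARγ-UAS-bla HEK293 cells (3000/well) in 1% charcoal/dextran-stripped FBS are treated with compound, then stimulated with 50 nM rosiglitazone for 16 h at 37 °C. Read-out is CCF4 β-lactamase fluorescence after 2 h at RT. IC50 comes from Hill fits normalised to rosiglitazone and DMSO.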

[11] = molecular target: Vitamin D3 receptor (Homo sapiens) (UniProt P11473); test: qHTS assay for small molecule antagonists of vitamin D receptor signaling (AID 588541);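 note: receptor activated by calcitriol during compound treatment; series mostly up to about 77 µM; % is set by controls: 0 for no effect and ±100 for the full control effect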
In short: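 VDR-UAS-bla HEK293T cells in 2% charcoal-stripped FBS were stimulated with 1-alpha,25-dihydroxyvitamin D3 (3 nM final) plus compound for 16 h at 37 C. The beta-lactamase CCF4 readout was normalized to 50 nM agonist and DMSO, and Hill fits gave IC50.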

[12] = molecular target: Vitamin D3 receptor (Homo sapiens) (UniProt P11473); test: qHTS assay for small molecule agonists of vitamin D receptor signaling (AID 588543);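 note: 0% = DMSO basal and 100% = reference agonist control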
In short: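 β-lactamase reporter, VDR-UAS-bla HEK293T, agonist mode. Cells plated 5 h at 37 °C, compound titration 16 h at 37 °C, CCF4 dye 2 h RT, ratio 460/530 nm. Hill fit → EC50, efficacy vs 50 nM 1α,25-(OH)2D3.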

[13] = qHTS assay for small molecule agonists of retinoid X receptor alpha signaling (AID 588544); details: HEK293T RXRa-UAS-bla, beta-lactamase reporter, 18 h; 530 nm emission;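 for activation: 0% = DMSO basal wells and 100% = reference agonist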
[14] = molecular target: Retinoic acid receptor RXR-alpha (Homo sapiens) (UniProt P19793); test: as above
[15] = qHTS assay for small molecule antagonists of retinoid X receptor alpha signaling (AID 588546; active = well fitted inhibition curve with a large enough effect in the signal ratio, with a control signal flat, not every such curve was filed as active; the % refers to the signal ratio); details: HEK293T RXRa-UAS-bla, beta-lactamase ratio, antagonist mode; measured here: W530 green channel, cytotoxicity proxy
In short: (§2)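 Beta-lactamase reporter inhibition, read as CCF4 fluorescence ratio (ex 405, em 460/530 nm) after 2 h at RT. HEK293T UAS-bla cells, 2500/well, were stimulated with 9-cis-RA at 500 or 100 nM final alongside test compound for 18 h at 37 C.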

[16] = molecular target: Retinoic acid receptor RXR-alpha (Homo sapiens) (UniProt P19793); test: as above; details: HEK293T RXRa-UAS-bla, beta-lactamase ratio, antagonist mode
In short: as §2

[17] = molecular target: DNA dC->dU-editing enzyme APOBEC-3G (Homo sapiens) (UniProt Q9HC16); test: qHTS for inhibitors of Vif-A3G interactions: Validation (AID 588379; active = well fitted inhibition curve with a large enough effect; note: 0% is about no effect)
In short: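 HeLa cells stably expressing Vif and A3G-eYFP, 700 cells/well, incubated overnight at 37 deg C, then exposed to compound overnight at 37 deg C. Inhibition of Vif-mediated degradation read as increased yellow fluorescence (Ex 488/Em 500-530) by laser-scanning cytometry.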

[18] = molecular target: Thyroid hormone receptor beta (Homo sapiens) (UniProt P10828); test: qHTS assay for small molecule agonists of thyroid hormone receptor beta signaling (AID 588545);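 note: 0% = DMSO only and 100% = 10 nM T3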
In short: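 TR-UAS-bla GripTite HEK 293 cells (2500/well, medium with 2% charcoal/dextran FBS) were treated in agonist mode for 18 h at 37 C, titrated. Beta-lactamase was read by CCF4 ratio after 2 h; normalized to 10 nM T3 (100%) and DMSO, Hill-fitted for EC50 and efficacy.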

[19] = molecular target: Androgen receptor (Homo sapiens) (UniProt P10275); test: qHTS assay for small molecule agonists of androgen receptor signaling (AID 588515; active = well fitted curve in the direction sought with a large enough effect in the signal ratio, with a control signal flat; the % refers to the signal ratio; note: % is set by controls: 0 for no effect and ±100 for the full control effect); details: AR-UAS-bla HEK293, beta-lactamase ratio, agonist 16 h; stronger effect = higher value
In short: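 EC50 and efficacy came from Hill fits of titrations (up to 92 uM) normalized to 30 nM R1881 as 100% and DMSO as 0%. Compound exposure was 16 h at 37 C on AR-UAS-bla HEK293 cells, with a 405/460/530 nm CCF4 fluorescence read.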

[20] = molecular target: Androgen receptor (Homo sapiens) (UniProt P10275); test: qHTS assay for small molecule antagonists of androgen receptor signaling (AID 588516; active = well fitted curve in the direction sought with a large enough effect in the signal ratio, with a control signal flat, not every such curve was filed as active; the % refers to the signal ratio; note: % is set by controls: 0 for no effect and ±100 for the full control effect)
In short: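 HEK293 AR-UAS-bla cells, 10% dialyzed FBS medium; cpd titration + R1881 10 nM final, 16 h 37 C; CCF4 2 h RT; FRET ratio; IC50/efficacy via Hill fit.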

Retinoic acid receptor RXR-alpha (Homo sapiens), sequence (P19793 whole entry, looked up): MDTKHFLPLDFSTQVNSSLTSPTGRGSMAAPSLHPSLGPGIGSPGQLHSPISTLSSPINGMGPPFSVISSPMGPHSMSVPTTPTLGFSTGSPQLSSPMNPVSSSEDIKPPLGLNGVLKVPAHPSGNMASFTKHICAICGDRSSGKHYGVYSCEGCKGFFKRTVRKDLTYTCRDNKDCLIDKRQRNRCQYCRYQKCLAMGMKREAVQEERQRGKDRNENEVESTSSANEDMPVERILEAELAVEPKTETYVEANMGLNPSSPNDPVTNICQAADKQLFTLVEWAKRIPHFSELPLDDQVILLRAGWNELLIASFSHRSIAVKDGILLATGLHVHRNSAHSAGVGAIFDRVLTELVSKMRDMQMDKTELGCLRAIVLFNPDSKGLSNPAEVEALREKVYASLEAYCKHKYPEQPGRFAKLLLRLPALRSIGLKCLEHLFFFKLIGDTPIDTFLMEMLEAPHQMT
Vitamin D3 receptor (Homo sapiens), sequence (P11473 whole entry, looked up): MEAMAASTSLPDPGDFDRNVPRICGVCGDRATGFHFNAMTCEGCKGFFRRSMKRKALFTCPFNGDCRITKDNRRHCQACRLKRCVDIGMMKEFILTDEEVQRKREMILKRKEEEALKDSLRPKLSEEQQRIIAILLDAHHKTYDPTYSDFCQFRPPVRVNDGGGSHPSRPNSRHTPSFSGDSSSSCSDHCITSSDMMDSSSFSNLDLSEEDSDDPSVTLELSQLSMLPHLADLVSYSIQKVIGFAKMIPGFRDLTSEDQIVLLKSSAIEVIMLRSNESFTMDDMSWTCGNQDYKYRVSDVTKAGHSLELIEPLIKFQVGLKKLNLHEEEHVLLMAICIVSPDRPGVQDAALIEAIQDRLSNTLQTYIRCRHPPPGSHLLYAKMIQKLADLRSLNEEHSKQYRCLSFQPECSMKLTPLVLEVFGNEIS
Peroxisome proliferator-activated receptor delta (Homo sapiens), sequence (Q03181 whole entry, looked up): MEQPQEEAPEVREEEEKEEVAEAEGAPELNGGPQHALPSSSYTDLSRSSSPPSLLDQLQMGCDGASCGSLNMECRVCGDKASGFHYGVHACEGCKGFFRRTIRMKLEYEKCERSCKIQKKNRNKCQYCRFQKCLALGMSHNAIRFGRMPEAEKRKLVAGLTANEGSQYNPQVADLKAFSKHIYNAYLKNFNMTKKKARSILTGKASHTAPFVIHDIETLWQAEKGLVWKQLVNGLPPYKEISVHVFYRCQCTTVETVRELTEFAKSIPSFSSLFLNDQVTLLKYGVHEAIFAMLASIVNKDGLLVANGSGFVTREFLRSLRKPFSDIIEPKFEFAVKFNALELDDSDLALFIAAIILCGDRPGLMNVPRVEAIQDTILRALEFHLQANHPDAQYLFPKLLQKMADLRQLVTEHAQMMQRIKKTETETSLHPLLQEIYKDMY
Ubiquitin carboxyl-terminal hydrolase 1 (Homo sapiens), sequence (O94782 whole entry, looked up): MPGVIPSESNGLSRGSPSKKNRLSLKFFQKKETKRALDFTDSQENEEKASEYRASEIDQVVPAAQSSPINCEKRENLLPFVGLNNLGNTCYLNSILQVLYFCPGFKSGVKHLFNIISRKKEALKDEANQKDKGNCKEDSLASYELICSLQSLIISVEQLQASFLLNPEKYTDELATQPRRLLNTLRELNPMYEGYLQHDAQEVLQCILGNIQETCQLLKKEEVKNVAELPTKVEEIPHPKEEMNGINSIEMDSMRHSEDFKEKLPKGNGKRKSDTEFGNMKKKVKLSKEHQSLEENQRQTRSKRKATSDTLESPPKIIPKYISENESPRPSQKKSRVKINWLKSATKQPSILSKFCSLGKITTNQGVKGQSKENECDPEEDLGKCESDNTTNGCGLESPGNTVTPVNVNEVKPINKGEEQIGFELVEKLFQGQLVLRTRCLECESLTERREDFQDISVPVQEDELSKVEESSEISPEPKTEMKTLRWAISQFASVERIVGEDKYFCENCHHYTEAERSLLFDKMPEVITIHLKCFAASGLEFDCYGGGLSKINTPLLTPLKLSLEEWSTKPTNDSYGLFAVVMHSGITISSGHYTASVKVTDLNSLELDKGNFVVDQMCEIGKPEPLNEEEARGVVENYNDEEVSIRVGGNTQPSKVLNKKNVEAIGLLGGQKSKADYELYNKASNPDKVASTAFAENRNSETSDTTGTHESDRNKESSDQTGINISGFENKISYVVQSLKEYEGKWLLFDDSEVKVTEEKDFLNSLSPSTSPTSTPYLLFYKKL
Peroxisome proliferator-activated receptor gamma (Homo sapiens), sequence (P37231 whole entry, looked up): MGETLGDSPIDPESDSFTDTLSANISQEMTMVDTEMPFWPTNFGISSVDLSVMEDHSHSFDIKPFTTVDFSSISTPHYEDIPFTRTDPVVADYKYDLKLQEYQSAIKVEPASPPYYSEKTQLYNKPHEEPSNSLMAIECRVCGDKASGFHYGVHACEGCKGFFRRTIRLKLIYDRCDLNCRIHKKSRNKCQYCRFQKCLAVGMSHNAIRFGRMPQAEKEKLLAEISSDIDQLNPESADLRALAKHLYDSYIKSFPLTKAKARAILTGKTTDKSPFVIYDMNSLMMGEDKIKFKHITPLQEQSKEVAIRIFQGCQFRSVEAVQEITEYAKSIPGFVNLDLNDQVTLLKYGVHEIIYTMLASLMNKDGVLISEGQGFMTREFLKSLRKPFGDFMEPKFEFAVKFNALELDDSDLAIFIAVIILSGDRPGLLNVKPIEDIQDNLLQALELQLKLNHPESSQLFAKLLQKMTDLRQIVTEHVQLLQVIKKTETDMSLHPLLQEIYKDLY
Thyroid hormone receptor beta (Homo sapiens), sequence (P10828 whole entry, looked up): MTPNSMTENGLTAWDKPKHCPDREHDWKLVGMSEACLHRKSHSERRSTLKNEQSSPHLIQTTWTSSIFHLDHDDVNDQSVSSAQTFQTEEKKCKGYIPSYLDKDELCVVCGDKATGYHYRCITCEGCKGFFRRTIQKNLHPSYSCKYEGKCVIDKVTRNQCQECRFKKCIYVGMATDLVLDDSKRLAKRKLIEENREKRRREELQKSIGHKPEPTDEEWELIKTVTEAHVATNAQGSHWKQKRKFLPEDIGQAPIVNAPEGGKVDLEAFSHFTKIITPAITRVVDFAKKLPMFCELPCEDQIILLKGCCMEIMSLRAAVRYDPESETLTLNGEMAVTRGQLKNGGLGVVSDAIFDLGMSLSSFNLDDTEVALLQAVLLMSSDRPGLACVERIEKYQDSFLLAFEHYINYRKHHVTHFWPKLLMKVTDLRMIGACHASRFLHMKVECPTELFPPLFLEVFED
DNA dC->dU-editing enzyme APOBEC-3G (Homo sapiens), sequence (Q9HC16 whole entry, looked up): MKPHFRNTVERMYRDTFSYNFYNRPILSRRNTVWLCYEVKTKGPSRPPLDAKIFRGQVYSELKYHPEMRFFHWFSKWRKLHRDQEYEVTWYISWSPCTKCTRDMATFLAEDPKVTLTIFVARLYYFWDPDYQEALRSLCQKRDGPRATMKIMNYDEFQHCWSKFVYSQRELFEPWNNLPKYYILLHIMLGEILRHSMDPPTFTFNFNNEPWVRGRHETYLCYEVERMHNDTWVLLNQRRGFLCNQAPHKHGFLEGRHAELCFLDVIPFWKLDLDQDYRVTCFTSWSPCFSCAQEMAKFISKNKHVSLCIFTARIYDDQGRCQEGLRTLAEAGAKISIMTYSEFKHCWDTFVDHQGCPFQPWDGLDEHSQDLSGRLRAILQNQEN
Estrogen receptor (Homo sapiens), sequence (P03372 whole entry, looked up): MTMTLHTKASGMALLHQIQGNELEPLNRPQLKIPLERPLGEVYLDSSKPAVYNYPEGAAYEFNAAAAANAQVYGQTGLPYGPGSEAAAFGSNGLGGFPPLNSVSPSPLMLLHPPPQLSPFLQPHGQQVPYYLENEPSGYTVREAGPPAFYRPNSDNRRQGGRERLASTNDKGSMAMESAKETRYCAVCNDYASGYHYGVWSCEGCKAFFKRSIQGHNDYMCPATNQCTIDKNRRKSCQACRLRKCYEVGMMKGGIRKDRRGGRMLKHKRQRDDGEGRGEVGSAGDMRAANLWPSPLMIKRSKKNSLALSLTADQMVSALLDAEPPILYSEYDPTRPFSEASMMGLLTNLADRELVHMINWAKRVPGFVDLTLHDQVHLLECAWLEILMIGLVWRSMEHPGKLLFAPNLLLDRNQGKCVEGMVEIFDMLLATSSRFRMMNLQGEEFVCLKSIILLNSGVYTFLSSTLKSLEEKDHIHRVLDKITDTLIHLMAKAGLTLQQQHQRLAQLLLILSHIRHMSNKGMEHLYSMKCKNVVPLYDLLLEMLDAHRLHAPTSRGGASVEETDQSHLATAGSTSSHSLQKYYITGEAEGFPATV
Bile acid receptor (Homo sapiens), sequence (Q96RI1 whole entry, looked up): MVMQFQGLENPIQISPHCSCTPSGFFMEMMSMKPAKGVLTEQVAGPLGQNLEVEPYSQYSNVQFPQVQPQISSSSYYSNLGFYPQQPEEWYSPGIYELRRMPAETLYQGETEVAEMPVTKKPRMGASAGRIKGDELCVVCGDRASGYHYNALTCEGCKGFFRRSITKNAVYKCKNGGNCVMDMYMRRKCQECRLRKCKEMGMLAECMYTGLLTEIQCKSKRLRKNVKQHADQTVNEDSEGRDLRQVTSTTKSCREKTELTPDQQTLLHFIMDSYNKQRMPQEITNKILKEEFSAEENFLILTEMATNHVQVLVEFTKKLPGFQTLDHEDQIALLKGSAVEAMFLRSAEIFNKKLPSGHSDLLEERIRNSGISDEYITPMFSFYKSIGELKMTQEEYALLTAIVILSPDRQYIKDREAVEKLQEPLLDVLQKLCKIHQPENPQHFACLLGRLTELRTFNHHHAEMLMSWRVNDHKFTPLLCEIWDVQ

CCN(CC)C(=O)c1cccc(C)c1
-4.92% and 6.96%: max response [13]
inactive: Potency [1] | outcome [2] | outcome [3] | outcome [4] | activation [5] -2.58% and -6.82% | outcome [6] | outcome [8] | outcome [9] | outcome [10] | outcome [11] | outcome [12] | outcome [14] | max response [16] 0.203% and -8.17%
-21.8%: max response [7]
-0.756% and -2.65%: max response [15]

O=C1c2ccccc2S(=O)(=O)N1CCCCN1CCN(c2ncccn2)CC1
inactive: Potency [1] | outcome [17]

Cc1cc(=O)[nH]c(=S)[nH]1
-3.7%: max response [15]
inactive: Potency [1] | outcome [2] | outcome [3] | outcome [4] | activation [5] -0.999% | outcome [6] | outcome [9] | outcome [10] | outcome [11] | outcome [12] | outcome [14] | outcome [18] | max response [16] 1.44%
-2.22%: max response [13]

CC(C)=CCC/C(C)=C/CO
-9.95%: max response [13]
-9.74%: max response [15]
-8.02%: max response [7]
inactive: Potency [1] | activation [19] 8.43% | outcome [20] | outcome [4] | outcome [6] | outcome [8] | outcome [9] | outcome [10] | outcome [11] | outcome [14] | outcome [18] | max response [16] -1.85%

CCCCCCCC(=O)OCC(COC(=O)CCCCCCC)OC(=O)CCCCCCC
-2.18%: max response [13]
inactive: Potency [1] | outcome [2] | outcome [3] | outcome [4] | activation [5] 2.19% | outcome [6] | outcome [8] | outcome [9] | outcome [11] | outcome [12] | outcome [14] | outcome [18] | max response [16] 4.61%
-12.4%: max response [15]
17.8%: max response [7]

CCCCOC(=O)c1ccc(N)cc1
inactive: Potency [1] | outcome [2] | activation [5] -4.26% | outcome [9] | outcome [11] | outcome [12] | outcome [14] | outcome [18] | max response [16] -25.6%
8.21%: max response [13]
-1.8%: max response [15]

CCCCCCCCCCCCCCCCCCO
2.82%: max response [7]
-0.452%: max response [13]
4.76%: max response [15]
inactive: Potency [1] | outcome [2] | outcome [3] | activation [5] -8.91% | outcome [6] | outcome [8] | outcome [9] | outcome [10] | outcome [11] | outcome [12] | outcome [14] | outcome [18] | max response [16] 3.77%

O=C(c1ccccc1)C(O)c1ccccc1 (stereo not given)
inactive: Potency [1] | activation [5] 2.68% and -5.31% | outcome [6] | outcome [8] | outcome [9] | outcome [10] | outcome [11] | outcome [12] | outcome [14] | outcome [18] | max response [16] 0.509%
-5.59% and -16%: max response [7]
1.82% and 5.17%: max response [13]
-8.34%: max response [15]

CN[C@@H]1[C@H](O)[C@H](NC)[C@H]2O[C@@]3(O)C(=O)C[C@@H](C)O[C@H]3O[C@@H]2[C@H]1O
inactive: outcome [17]

FC(F)(F)C(Cl)Br (stereo not given)
-35.1%: max response [7]
-10.5%: max response [13]
inactive: Potency [1] | outcome [2] | outcome [3] | activation [5] -1.46% | outcome [6] | outcome [8] | outcome [9] | outcome [10] | outcome [14] | outcome [18] | max response [16] -3.82%
-1.63%: max response [15]

C=CCNC(N)=S
-1.13%: max response [15]
13.5%: max response [7]
14.7%: max response [13]
inactive: Potency [1] | outcome [8] | outcome [9] | outcome [11] | outcome [12] | outcome [14] | outcome [18] | max response [16] -16.9%

CC(=O)OCC(COC(C)=O)OC(C)=O
-12.6% and -13.8%: max response [13]
inactive: Potency [1] | activation [5] -5.82% | outcome [6] | outcome [8] | outcome [9] | outcome [10] | outcome [11] | outcome [12] | outcome [14] | outcome [18] | max response [16] 4.6%
-24.1% and 22.8%: max response [7]
-8.38%: max response [15]

CN(C(=O)c1c(O)c2ccccc2n(C)c1=O)c1ccccc1
inactive: Potency [1] | outcome [17]

COc1ccc(O)cc1
3.48%: max response [7]
-5.99%: max response [13]
-9.24%: max response [15]
inactive: Potency [1] | activation [19] -4.19% | outcome [20] | activation [5] -2.84% | outcome [6] | outcome [8] | outcome [11] | outcome [12] | outcome [14] | outcome [18] | max response [16] -8.57%

Cc1c(C(=O)NCCO)[n+](=O)c2ccccc2n1[O-]
-9.58%: max response [13]
-20%: max response [7]
-9.28%: max response [15]
inactive: Potency [1] | outcome [20] | activation [5] 0.345% | outcome [6] | outcome [8] | outcome [9] | outcome [11] | outcome [14] | outcome [18] | max response [16] -2.52%

CC[N+](CC)(CC(=O)Nc1c(C)cccc1C)Cc1ccccc1
inactive: Potency [1] | outcome [2] | outcome [3] | outcome [9] | outcome [10] | outcome [11] | outcome [12] | outcome [14] | max response [16] -2.97%
-13%: max response [15]
-1.28%: max response [13]
